{
  "source": "the supplement of paper PMC10849652",
  "note": "Of roughly 7,900 targets only a part is listed; those with a hit were picked by preference. About 0.6% of all pairs of compound and target were hits.",
  "data": [
    {"compound": "CCCCN(Cc1ccc(C(=O)NO)cc1)C(=O)Nc1ccccc1 [Nexturastat A]", "experiment": "log2 fold change, soluble protein after heating vs DMSO (PISA); higher = thermal stabilisation; K562 cells, 10 uM, 30 min; active = over 0.2 and 3.5 SD of the protein, either way, in both replicates (recomputed)", "in_short": "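K562 cells at 2×10^6 cells/mL were given 10 μM compound for 30 min. Aliquots then went through 3 min of heating across 48°C-58°C, were pooled, and were extracted in PBS with 0.5% NP-40 at 4°C, and the supernatant after 21,000xg for 90 min was quantified by TMTpro 16plex LC-MS/MS with channel sums equalised. Thermal stability relative to control samples, from duplicates, is given as log2 fold change.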", "values": [
      {"target": "NDUFA6 (UniProt P56556)", "log2 fold change": "-0.067 (inactive)"},
      {"target": "MORF4L2 (UniProt Q15014)", "log2 fold change": "0.129 (inactive)"},
      {"target": "NOL7 (UniProt Q9UMY1)", "log2 fold change": "0.214 (inactive)"},
      {"target": "NELFA (UniProt Q9H3P2)", "log2 fold change": "-0.104 (inactive)"},
      {"target": "NHLRC2 (UniProt Q8NBF2)", "log2 fold change": "-0.055 (inactive)"},
      {"target": "MRPS25 (UniProt P82663)", "log2 fold change": "0.012 (inactive)"},
      {"target": "MINK1 (UniProt Q8N4C8)", "log2 fold change": "-0.007 (inactive)"},
      {"target": "OSBPL8 (UniProt Q9BZF1)", "sequence (Q9BZF1 whole entry, looked up)": "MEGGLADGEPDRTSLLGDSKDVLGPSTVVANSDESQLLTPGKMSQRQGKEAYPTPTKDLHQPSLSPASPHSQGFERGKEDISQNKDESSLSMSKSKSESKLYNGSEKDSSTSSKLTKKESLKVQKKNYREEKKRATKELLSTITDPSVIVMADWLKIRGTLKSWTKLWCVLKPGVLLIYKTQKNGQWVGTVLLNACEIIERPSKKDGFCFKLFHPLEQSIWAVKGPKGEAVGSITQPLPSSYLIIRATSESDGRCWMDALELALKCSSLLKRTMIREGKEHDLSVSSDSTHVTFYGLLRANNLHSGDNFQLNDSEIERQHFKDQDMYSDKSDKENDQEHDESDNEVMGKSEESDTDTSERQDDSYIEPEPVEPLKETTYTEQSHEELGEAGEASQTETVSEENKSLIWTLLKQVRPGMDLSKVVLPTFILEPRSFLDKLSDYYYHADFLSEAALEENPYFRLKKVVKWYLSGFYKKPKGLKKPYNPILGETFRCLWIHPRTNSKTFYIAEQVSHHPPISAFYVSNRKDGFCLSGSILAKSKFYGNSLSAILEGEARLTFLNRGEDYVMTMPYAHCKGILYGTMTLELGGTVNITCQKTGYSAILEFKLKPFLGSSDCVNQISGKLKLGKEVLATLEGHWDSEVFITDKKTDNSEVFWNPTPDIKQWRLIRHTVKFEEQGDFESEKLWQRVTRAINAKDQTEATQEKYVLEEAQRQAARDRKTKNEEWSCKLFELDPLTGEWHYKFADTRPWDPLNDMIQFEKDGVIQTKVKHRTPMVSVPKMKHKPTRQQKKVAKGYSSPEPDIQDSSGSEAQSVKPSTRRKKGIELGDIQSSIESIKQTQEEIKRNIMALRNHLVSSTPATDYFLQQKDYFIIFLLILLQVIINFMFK", "log2 fold change": "0.109 (inactive)"},
      {"target": "NDUFA9 (UniProt Q16795)", "log2 fold change": "-0.095 (inactive)"},
      {"target": "NTMT1 (UniProt Q9BV86)", "log2 fold change": "-0.042 (inactive)"},
      {"target": "NFATC3 (UniProt Q12968)", "log2 fold change": "0.047 (inactive)"},
      {"target": "NAA11 (UniProt Q9BSU3)", "log2 fold change": "-0.016 (inactive)"},
      {"target": "NUDT1 (UniProt P36639)", "log2 fold change": "-0.086 (inactive)"},
      {"target": "MRPS18B (UniProt Q9Y676)", "log2 fold change": "0.031 (inactive)"},
      {"target": "NOP56 (UniProt O00567)", "sequence (O00567 whole entry, looked up)": "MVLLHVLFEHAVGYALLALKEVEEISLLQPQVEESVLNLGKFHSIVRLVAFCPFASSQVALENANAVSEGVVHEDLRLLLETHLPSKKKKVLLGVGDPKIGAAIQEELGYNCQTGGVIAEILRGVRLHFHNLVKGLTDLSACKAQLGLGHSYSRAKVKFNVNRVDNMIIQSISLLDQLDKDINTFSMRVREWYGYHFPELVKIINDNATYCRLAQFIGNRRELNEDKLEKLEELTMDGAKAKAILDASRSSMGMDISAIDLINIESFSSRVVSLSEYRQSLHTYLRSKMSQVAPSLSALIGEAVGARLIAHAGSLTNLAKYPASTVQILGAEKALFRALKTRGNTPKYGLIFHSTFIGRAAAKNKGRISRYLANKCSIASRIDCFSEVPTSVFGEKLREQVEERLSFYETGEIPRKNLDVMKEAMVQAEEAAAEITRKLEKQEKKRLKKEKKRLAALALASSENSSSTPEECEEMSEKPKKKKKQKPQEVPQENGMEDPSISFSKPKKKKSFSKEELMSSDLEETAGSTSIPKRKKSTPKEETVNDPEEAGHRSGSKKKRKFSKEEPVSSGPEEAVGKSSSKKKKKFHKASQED", "log2 fold change": "0.127 (inactive)"},
      {"target": "MRPS15 (UniProt P82914)", "log2 fold change": "0.058 (inactive)"},
      {"target": "MXRA7 (UniProt P84157)", "log2 fold change": "-0.002 (inactive)"},
      {"target": "NPC1 (UniProt O15118)", "log2 fold change": "-0.041 (inactive)"},
      {"target": "NUCKS1 (UniProt Q9H1E3)", "log2 fold change": "-0.061 (inactive)"},
      {"target": "NCAPG (UniProt Q9BPX3)", "log2 fold change": "0.011 (inactive)"},
      {"target": "NDUFB7 (UniProt P17568)", "log2 fold change": "0.023 (inactive)"},
      {"target": "NACC1 (UniProt Q96RE7)", "log2 fold change": "-0.036 (inactive)"},
      {"target": "NDUFS8 (UniProt O00217)", "log2 fold change": "-0.136 (inactive)"},
      {"target": "NCL (UniProt P19338)", "log2 fold change": "0.275 (inactive)"},
      {"target": "NOB1 (UniProt Q9ULX3)", "log2 fold change": "0.034 (inactive)"},
      {"target": "NDUFA12 (UniProt Q9UI09)", "log2 fold change": "-0.027 (inactive)"},
      {"target": "NBN (UniProt O60934)", "log2 fold change": "-0.03 (inactive)"},
      {"target": "NIBAN1 (UniProt Q9BZQ8)", "log2 fold change": "0.077 (inactive)"},
      {"target": "OXSR1 (UniProt O95747)", "log2 fold change": "-0.021 (inactive)"},
      {"target": "NFYC (UniProt Q13952)", "log2 fold change": "-0.087 (inactive)"},
      {"target": "NAPG (UniProt Q99747)", "log2 fold change": "0.004 (inactive)"},
      {"target": "NUP210 (UniProt Q8TEM1)", "sequence (Q8TEM1 whole entry, looked up)": "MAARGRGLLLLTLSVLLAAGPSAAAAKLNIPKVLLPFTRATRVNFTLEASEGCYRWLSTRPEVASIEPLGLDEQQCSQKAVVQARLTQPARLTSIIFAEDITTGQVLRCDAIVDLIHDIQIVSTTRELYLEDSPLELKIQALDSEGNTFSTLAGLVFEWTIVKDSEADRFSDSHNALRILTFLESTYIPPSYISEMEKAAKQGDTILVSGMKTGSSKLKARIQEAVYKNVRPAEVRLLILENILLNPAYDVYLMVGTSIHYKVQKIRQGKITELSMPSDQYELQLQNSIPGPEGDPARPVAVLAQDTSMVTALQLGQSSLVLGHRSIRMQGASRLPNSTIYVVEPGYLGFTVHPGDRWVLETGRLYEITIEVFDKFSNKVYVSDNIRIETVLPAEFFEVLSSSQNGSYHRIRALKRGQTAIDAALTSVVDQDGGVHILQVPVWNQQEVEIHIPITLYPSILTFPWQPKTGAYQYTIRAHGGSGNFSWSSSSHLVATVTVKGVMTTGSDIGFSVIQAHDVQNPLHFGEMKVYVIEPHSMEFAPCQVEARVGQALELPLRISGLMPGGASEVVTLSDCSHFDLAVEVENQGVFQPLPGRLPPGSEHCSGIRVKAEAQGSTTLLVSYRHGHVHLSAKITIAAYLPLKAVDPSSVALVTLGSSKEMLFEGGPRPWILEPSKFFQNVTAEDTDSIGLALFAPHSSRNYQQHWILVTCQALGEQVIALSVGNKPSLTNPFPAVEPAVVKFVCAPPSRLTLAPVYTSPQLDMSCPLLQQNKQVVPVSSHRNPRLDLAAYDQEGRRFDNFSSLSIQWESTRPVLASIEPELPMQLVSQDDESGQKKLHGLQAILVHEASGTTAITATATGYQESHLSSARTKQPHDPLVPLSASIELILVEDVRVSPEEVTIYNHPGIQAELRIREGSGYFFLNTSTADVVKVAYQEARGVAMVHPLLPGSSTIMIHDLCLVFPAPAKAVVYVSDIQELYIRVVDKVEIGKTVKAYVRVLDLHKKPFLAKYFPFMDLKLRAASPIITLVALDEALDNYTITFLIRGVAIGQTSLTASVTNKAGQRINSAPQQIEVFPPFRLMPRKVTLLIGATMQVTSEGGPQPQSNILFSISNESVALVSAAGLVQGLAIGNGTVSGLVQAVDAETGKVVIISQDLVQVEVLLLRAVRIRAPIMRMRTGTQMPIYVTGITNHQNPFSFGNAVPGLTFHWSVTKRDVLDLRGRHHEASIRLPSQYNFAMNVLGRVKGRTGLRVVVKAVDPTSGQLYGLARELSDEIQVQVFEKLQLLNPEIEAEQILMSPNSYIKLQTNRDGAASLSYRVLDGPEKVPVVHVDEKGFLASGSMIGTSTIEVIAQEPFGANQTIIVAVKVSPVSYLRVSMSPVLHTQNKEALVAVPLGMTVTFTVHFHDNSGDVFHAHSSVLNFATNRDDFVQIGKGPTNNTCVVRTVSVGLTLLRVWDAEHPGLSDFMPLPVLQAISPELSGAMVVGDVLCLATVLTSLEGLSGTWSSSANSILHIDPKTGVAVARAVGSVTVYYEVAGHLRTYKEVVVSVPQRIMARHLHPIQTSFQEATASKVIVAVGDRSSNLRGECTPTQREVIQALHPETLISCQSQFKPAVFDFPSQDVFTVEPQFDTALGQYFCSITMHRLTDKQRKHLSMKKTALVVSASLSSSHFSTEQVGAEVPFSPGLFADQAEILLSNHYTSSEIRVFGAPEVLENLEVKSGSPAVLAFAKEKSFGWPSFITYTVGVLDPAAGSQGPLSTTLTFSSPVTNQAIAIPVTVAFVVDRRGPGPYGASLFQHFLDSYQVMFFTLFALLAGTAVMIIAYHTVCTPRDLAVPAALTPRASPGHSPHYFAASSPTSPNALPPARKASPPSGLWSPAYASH", "log2 fold change": "-0.08 (inactive)"},
      {"target": "MRPS24 (UniProt Q96EL2)", "log2 fold change": "0.095 (inactive)"},
      {"target": "NMT1 (UniProt P30419)", "sequence (P30419 whole entry, looked up)": "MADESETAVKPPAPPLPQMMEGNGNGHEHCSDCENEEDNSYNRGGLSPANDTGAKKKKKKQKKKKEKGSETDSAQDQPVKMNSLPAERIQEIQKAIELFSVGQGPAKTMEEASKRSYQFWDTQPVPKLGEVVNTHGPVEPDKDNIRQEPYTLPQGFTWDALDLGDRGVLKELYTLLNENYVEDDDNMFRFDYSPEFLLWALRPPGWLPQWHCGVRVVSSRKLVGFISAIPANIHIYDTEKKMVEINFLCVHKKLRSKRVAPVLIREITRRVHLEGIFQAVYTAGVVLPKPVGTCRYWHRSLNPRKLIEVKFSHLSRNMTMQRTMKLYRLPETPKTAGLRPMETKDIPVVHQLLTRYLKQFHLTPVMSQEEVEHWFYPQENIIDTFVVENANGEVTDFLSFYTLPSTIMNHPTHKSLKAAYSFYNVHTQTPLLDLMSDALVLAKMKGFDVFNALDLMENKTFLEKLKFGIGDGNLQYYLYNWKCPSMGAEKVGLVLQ", "log2 fold change": "-0.036 (inactive)"},
      {"target": "NUP205 (UniProt Q92621)", "log2 fold change": "0.151 (inactive)"},
      {"target": "MRPL46 (UniProt Q9H2W6)", "log2 fold change": "0.076 (inactive)"},
      {"target": "MON1B (UniProt Q7L1V2)", "log2 fold change": "-0.058 (inactive)"},
      {"target": "NFX1 (UniProt Q12986)", "sequence (Q12986 whole entry, looked up)": "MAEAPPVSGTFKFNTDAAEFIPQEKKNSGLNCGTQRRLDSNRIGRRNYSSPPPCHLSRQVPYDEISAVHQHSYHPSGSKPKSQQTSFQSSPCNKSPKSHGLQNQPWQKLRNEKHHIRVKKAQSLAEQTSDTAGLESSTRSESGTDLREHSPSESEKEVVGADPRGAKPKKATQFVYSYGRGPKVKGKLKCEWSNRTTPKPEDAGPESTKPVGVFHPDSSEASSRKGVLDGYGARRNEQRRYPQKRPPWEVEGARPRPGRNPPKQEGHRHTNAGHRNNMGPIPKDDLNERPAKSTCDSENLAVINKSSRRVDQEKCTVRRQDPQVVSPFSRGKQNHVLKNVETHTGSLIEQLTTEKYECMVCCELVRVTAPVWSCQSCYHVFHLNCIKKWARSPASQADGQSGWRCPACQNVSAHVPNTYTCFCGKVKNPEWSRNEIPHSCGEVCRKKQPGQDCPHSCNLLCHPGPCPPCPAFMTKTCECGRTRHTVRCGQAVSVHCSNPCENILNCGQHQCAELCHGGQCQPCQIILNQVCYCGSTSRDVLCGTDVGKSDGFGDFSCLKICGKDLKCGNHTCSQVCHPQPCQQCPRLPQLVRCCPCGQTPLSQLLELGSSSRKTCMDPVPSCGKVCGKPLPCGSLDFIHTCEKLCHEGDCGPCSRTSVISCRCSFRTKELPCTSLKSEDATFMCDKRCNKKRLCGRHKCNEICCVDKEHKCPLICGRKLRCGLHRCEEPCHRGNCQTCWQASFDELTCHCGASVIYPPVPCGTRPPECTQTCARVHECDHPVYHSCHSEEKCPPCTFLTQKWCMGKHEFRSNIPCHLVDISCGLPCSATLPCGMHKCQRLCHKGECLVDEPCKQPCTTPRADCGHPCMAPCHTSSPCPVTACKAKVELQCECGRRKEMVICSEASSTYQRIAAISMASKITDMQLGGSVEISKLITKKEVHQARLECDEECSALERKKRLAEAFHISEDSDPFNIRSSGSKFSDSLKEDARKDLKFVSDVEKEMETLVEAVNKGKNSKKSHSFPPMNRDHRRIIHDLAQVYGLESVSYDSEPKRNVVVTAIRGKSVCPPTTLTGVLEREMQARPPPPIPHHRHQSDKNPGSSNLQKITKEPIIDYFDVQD", "log2 fold change": "0.287 (inactive)"},
      {"target": "MRPS16 (UniProt Q9Y3D3)", "log2 fold change": "0.124 (inactive)"}
    ]}
  ]
}
